Screening data: PubChem, National Center for Advancing Translational Sciences (NCATS)
POLB inh: qHTS Assay for Inhibitors of DNA Polymerase Beta | 340,000 tested, 1.3% active | Potency, µM (series often up to 114 µM), for inactives: at the top dose activity change, negative = inhibition, actives largely listed as inhibitors | P06746 | Pol beta primer extension/strand displacement, fluorescence kinetic | AID 485314, 2010; further: potency means the concentration at half of the fitted maximal effect; on the % scale 0 is the no-effect control and ±100 the full control effect
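Homogeneous kinetic assay of primer extension and strand displacement by 10 nM Pol beta, preincubated 15 min at room temperature with compound before 50 nM substrate (final) was added. Read at 0 and 10 min; four-parameter Hill fit.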
Pol iota inh: qHTS for Inhibitors of Polymerase Iota. DNA polymerase iota (Homo sapiens), Q9UNA4. AID 588590, 2011. Pol iota fluorescent replication assay, 10 min. Potency, µM (titrated, usually from 115 µM), inactives show at the highest dose activity, negative = inhibition, hits mostly inhibitors. 390,000 tested, 1% active; further: potency means the concentration at half of the fitted maximal effect
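Pol iota at 10 nM preincubated 15 min with compounds at room temperature; reaction started with fluorescent substrate, 50 nM final. Fluorescence read kinetically at 0 and 10 min; buffer-only wells as negative control.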
Pol kappa inh-1: qHTS for Inhibitors of Polymerase Kappa | purified Pol kappa, fluorescent DNA synthesis assay, 10 min | Potency, µM (doses to about 107 µM), for inactives: at the highest dose activity, negative = inhibition, most hits filed as inhibitors | 400,000 tested, 0.53% active | AID 588579, 2011; further: potency means the concentration at half of the fitted maximal effect; on the % scale 0 is the no-effect control and ±100 the full control effect
Target sequence (Q9UBT6 whole entry, looked up): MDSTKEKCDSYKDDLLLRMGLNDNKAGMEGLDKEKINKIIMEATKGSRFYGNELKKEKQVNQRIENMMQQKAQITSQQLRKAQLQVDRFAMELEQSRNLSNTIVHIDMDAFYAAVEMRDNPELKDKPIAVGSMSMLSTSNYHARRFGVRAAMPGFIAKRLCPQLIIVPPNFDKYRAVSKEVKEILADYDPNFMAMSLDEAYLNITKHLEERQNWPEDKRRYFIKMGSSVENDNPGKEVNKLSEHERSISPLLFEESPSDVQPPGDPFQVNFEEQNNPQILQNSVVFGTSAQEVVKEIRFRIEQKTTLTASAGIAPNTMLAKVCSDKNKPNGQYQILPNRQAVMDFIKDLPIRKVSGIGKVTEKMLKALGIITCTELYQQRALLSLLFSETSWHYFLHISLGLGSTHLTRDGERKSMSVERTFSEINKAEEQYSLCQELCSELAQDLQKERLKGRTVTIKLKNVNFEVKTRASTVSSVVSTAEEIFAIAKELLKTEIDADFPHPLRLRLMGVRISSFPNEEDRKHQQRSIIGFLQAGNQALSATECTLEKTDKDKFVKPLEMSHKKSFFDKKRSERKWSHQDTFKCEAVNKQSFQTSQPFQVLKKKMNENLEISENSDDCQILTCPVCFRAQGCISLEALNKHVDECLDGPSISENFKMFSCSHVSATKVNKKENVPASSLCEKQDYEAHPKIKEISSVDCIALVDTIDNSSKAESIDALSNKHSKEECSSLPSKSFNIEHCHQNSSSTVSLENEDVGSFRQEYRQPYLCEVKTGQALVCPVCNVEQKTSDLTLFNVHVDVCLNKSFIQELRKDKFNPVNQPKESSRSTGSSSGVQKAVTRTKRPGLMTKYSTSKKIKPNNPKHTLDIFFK
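50 nM final substrate added after 15 min RT preincubation of 10 nM Pol kappa with compound; fluorescence read at 0 and 10 min.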
PI5P4K alpha inh: qHTS for Inhibitors of phosphatidylinositol 5-phosphate 4-kinase (PI5P4K); Phosphatidylinositol 5-phosphate 4-kinase type-2 alpha (Homo sapiens), P48426; PI5P4Kalpha enzyme, ADP-Glo luminescence, 60 min; active compounds read low; max response, %; 330,000 tested, 1.2% active; AID 652105, 2013; active means max response of -50% or lower; inconclusive means between -30% and -50%; inactive means -30% or higher; further: value at the top dose of about 77 µM; on the % scale 0 is the no-effect control and ±100 the full control effect
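ADP-Glo luminescence end-point after a 60 min room-temperature kinase reaction. PI5P4Kalpha and substrate in HEPES pH 7.4 buffer with EGTA, 0.1% CHAPS and 5% DMSO; ATP at 5 microM final.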
FEN1 inh: qHTS Assay for the Inhibitors of Human Flap endonuclease 1 (FEN1); P39748; Recombinant FEN1 flap cleavage, fluorescence, 15 min; Potency, µM (titrated, usually from 114 µM), without a hit: at the highest dose activity change, negative = inhibition, actives largely listed as inhibitors; 390,000 tested, 0.35% active; AID 588795, 2011; further: potency means the concentration at half of the fitted maximal effect; on the % scale 0 is the no-effect control and ±100 the full control effect; nearly all actives have a fitted effect of over 65% in size
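FEN1 at 10 nM preincubated with compounds 15 min at room temperature, then flap DNA substrate added at 50 nM final. Signal read at 0 and 15 min; concentration-response fitted with four-parameter Hill equation.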
Pol eta inh-1: qHTS for Inhibitors of Polymerase Eta | Potency, µM (doses to about 114 µM), inactives show at the top dose activity change, negative = inhibition, actives largely listed as inhibitors | recombinant Pol eta, fluorescent DNA replication assay | 390,000 tested, 1.2% active; further: potency means the concentration at half of the fitted maximal effect; on the % scale 0 is the no-effect control and ±100 the full control effect
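Pol eta at 10 nM preincubated with compounds 15 min at room temperature; reaction started with fluorescent substrate (50 nM final) and read kinetically at 0 and 10 min.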
GALK inh confirm: Confirmation Assay for Inhibitors of Human Galactokinase (GALK); shares compounds with Pol eta inh-1; purified GALK, Kinase-Glo ATP depletion luminescence; 150 tested, 70% active; Potency, µM (highest dose often 115 µM), inactives show at the top dose activity, negative = inhibition, most hits filed as inhibitors
Redox cycling: Confirmatory Assay for Inhibitors of Human Galactokinase (GALK): Phenol-HRP redox assay counterscreen; 150 tested, 40% active; Phenol red-HRP H2O2 redox cycling, absorbance 600 nm; Potency, µM (top dose mostly 115 µM), without a hit: top-dose activity change, negative = H2O2 signal, most hits filed as inhibitors; AID 2035, 2009; shares compounds with Pol eta inh-1
HEK293 viability: Secondary Assay for Inhibitors of Human Galactokinase (GALK): HEK-293 Cell Viability Assay. 170 tested, 10% active. shares compounds with Pol eta inh-1. HEK-293 viability, ATP luminescence (CellTiter-Glo), 24/48 h. Potency, µM (titrated, usually from 46.1 µM), for inactives: at the top dose activity change, negative = cytotoxicity, usual class: inhibitors; further: potency means the concentration at half of the fitted maximal effect; on the % scale 0 is the no-effect control and ±100 the full control effect
Pol kappa inh-2: qHTS for Inhibitors of Polymerase Kappa: Confirmatory Assay for Cherry-picked Compounds | shares compounds with Pol eta inh-1 | Potency, µM, actives largely listed as inhibitors | purified Pol-kappa, fluorescent strand-displacement substrate | 920 tested, 76% active; further: potency means the concentration at half of the fitted maximal effect
Pol eta inh-2: qHTS for Inhibitors of Polymerase Eta: Confirmatory Assay for Cherry-picked Compounds; AID 720502, 2013; shares compounds with Pol eta inh-1; 2,600 tested, 64% active; Potency, µM, most hits filed as inhibitors; Pol eta primer extension, TAMRA/BHQ fluorescence, 10 min; further: potency means the concentration at half of the fitted maximal effect
Active calls of the source: *; ? = inconclusive; nt = no result shown; [ ] = dose if it differs, or a comment. The list is not random: actives were taken first. Their share in the collection is about 2.8%. Unless noted, the call rests on the fitted dose curve; in most records, active means well fitted curve in the direction sought with a large enough effect; inconclusive means small, poorly fitted or top-dose-only effect, or another doubt; inactive means no such curve, though single readings can be large; an effect the other way counts as inactive or inconclusive.

SMILES | POLB inh | Pol iota inh | Pol kappa inh-1 | PI5P4K alpha inh | FEN1 inh | Pol eta inh-1 | Pol eta inh-2 | others
CC(=O)Nc1ccc(N2C(=O)c3cccc4c(O)ccc(c34)C2=O)cc1 | ? | ? | ? | ? | ? | 31.6µM* | ? | Pol kappa inh-2=29.9*
COc1ccc2c(c1)c(CC(=O)O)c(C)n2Cc1ccc(F)cc1 | 6.9%[57.1 µM] | -4.0%[58.9 µM] | nt | nt | nt | 0.7%[57.1 µM] | nt
CS(=O)(=O)N1Cc2ccccc2CC1C(=O)OCC(=O)NCc1ccccc1 (stereo unspecified) | nt | 79.4µM* | ? | ? | -8.3% | 15.8µM* | ?
O=C(Nc1ccc(S(=O)(=O)Nc2ncccn2)cc1)c1ccc2ncsc2c1 | ? | ? | -26.3% | ? | ? | 39.8µM* | 75.7*
CS(=O)(=O)N1CC(C(=O)O)Oc2ccc(CC(=O)O)cc21 (stereo unspecified) | ? | ? | -34.4% | -2.0 | -1.4% | 17.8µM* | 30.1*
Cc1cccc(Nc2ccccc2C(=O)OCC(=O)NCc2ccco2)c1C | 1.0% | ? | -9.2% | nt | 1.5% | 79.4µM* | ?
C#CCOCCOCCOCCNc1nc(N2CCN(C(=O)C(Cc3cc4ccccc4[nH]3)n3cc(C(N)Cc4ccc(O)cc4)nn3)CC2)nc(N2CCN(C(=O)C(CCC(=O)O)n3cc(C(N)C(C)CC)nn3)CC2)n1 (stereo unspecified) | nt | ? | -7.2% | -1.9 | -1.8% | -5.2% | nt
Nc1ccccc1/C=C/c1ccccc1N | nt | -21.0% | -2.7% | 1.0 | -14.0% | -3.0% | nt
COc1ccc(-c2noc(CC(=O)Nc3ccc(Br)cc3C)n2)cc1 | -0.6% | 23.8% | 7.5% | nt | -1.6% | -8.6% | nt
N#C/C(=C\c1ccc(-c2ccc(C(=O)O)cc2)o1)c1nc2ccccc2[nH]1 | ? | 31.6µM* | ? | ? | 44.7µM* | 28.2µM* | 33.8* | Pol kappa inh-2=13.4*
CCCCNc1ncnc2[nH]ncc12 | nt | 1.6% | -10.7% | 2.4 | 4.5% | -3.1% | nt
O=C(NC1(O)C(=O)c2ccccc2C1=O)c1ccc(C(F)(F)F)cc1 | 34.4% | 1.78µM* | -15.1% | 5.2 | -4.7% | 44.7µM* | ? | GALK inh confirm=18.8µM*;Redox cycling=10.6µM*;HEK293 viability=-7.2%
COc1ccc(OCC(=O)N(Cc2cccc(OC)c2)C2CCS(=O)(=O)C2)cc1 (stereo unspecified) | 23.4% | -8.9% | 7.2% | nt | -3.0% | -19.1% | nt
O=C(O)c1cc(N/N=C/c2ccc(N3CCOCC3)cc2)ccc1Cl | ? | ? | ? | -28.4 | 11.0% | 50.1µM* | 84.9*
COc1ccc2nc(Cl)c(C3CC(c4ccco4)=NN3C(=O)CCCC(=O)O)cc2c1 (stereo unspecified) | ? | 22.4µM* | 28.2µM* | 1.8 | 0.0% | 35.5µM* | 75.7*
NS(=O)(=O)c1ccc(NC(=S)NNC(=O)c2ccc(Br)o2)cc1 | 96.5% | 18.5% | -3.1% | 2.4 | 4.8% | -14.8% | nt | GALK inh confirm=?;Redox cycling=-1.7%;HEK293 viability=19.4%
COc1ccc(-c2nnc(SCC(=O)Nc3ccc(C(C)=O)cc3)nc2-c2ccc(OC)cc2)cc1 | -9.0% | -11.3% | -7.4%[60.1 µM] | nt | 4.8% | 2.4% | nt
CCN(CC)S(=O)(=O)c1ccc(OCC(=O)NC(=O)Cc2ccccc2)c([N+](=O)[O-])c1 | nt | 23.3% | -32.3% | -0.4 | -1.8% | -11.7% | nt
COCCOC(=O)c1c(C)oc2c1cc(NS(=O)(=O)c1ccc(Cl)c(C)c1)c1ccccc12 | 0.8% | 3.5% | 0.2% | nt | 14.2% | -13.1% | nt
Cn1nnc2c(N3CCN(c4cccc(Cl)c4)CC3)ncnc21 | 2.1% | -9.0% | -10.9%[60.1 µM] | nt | -9.0% | -1.4% | nt
O=C(Nc1ccc(NC(=O)c2ccco2)cc1)c1ccc2c(c1)OCO2 | 17.6% | -3.7% | 5.9% | -2.5 | 2.3% | -10.9% | nt
Cc1cc(S(=O)(=O)N2CCOCC2)ccc1OCC(=O)NCc1ccccn1 | 0.9% | 137.0% | -23.2% | -4.1 | 2.5% | -24.1% | nt
COc1cccc(C(=O)NC2C(=O)N3C(C(=O)O)=C(COC(C)=O)CSC23)c1 (stereo unspecified) | nt | ? | ? | -6.5 | -2.0% | 50.1µM* | 75.7*
CCc1ccc(NC(=O)CN(Cc2ccccc2)S(=O)(=O)c2ccc3nc(C)sc3c2)cc1 | -22.9% | -5.5% | -18.7% | nt | -0.5% | -16.0% | nt
COc1ccc(Nc2nc(N3CCOCC3)nc(N3CCOCC3)n2)cc1 | 47.2% | -15.3% | -4.6% | 1.4 | -2.2% | -9.3% | nt
Cc1noc(NS(=O)(=O)c2ccc(NC(=O)c3ccoc3C)cc2)c1C | ? | 39.8µM* | ? | 4.1 | -3.4% | 10µM* | ?
CCN1CCN(CCNC(=O)c2ccc3nc(-c4cccc(C)c4)c(-c4cccc(C)c4)nc3c2)CC1 | 19.1% | -0.9% | 11.8% | 11.3 | 9.5% | -25.2% | nt | GALK inh confirm=?;Redox cycling=-27.4%;HEK293 viability=?
Cc1ccc(C(=O)NC2(O)C(=O)c3ccccc3C2=O)cc1C | 11.6% | 2µM* | -9.2% | 2.8 | -14.9% | 44.7µM* | ? | GALK inh confirm=26.6µM*;Redox cycling=11.9µM*;HEK293 viability=3.1%
O=[N+]([O-])c1cccc(N/N=C/c2cc([N+](=O)[O-])ccc2O)c1 | ? | ? | -27.2% | 8.3 | -5.9% | 3.2% | nt
NC(=O)NC(CC(=O)N1CCc2ccccc2C1)c1ccc(Cl)cc1 (stereo unspecified) | 35.1% | 44.1% | 2.7% | -6.3 | 1.0% | -16.5% | nt
